Test [1] in a line: Primary qHTS for inhibitors of nuclear receptor binding SET domain protein 2 (NSD2) in an RCH-ACV wild type WT cells (2C) (AID 1645877). Further: nearly all actives have a fitted effect of over 70% in size. Further: potency means the concentration at half of the fitted maximal effect. On activity change, negative = cell killing: on the % scale 0 is the no-effect control and ±100 the full control effect.
Test [2] has as its target Glutathione peroxidase 1 (Homo sapiens) (UniProt P07203). The experiment in a line: Primary qHTS Assay for Inhibitors of Recombinant Selenoprotein Glutathione Peroxidase 1 (GPX1) (AID 1845191). Further: nearly all actives have a fitted effect of over 65% in size. On activity, negative = inhibition: on the % scale 0 is the no-effect control and ±100 the full control effect. The method, boiled down:
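10 nM GPX1 + cpd, 30 min RT; start w/ 1 mM GSH, 0.5 mM cumene hydroperoxide, 0.5 mM NADPH, 100 nM GR, 0.01% BSA; buffer 50 mM Tris-HCl pH 7.5, 2 mM EDTA, 150 mM NaCl; Fl 340/450, 0 & 15 min.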

Test [3] concerns the target Phospholipid hydroperoxide glutathione peroxidase GPX4 (Homo sapiens) (UniProt P36969). The test can be described thus: Primary qHTS Assay for Inhibitors of Recombinant Selenoprotein Glutathione Peroxidase 4 (GPX4) (AID 1845192). Further: nearly all actives have a fitted effect of over 65% in size. On activity change, negative = inhibition: series mostly up to about 50 µM; on the % scale 0 is the no-effect control and ±100 the full control effect. The method, boiled down: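 NADPH consumption, followed by fluorescence at 340/450 nm between 0 and 15 min, reports GPX4 activity via coupled glutathione reductase (100 nM). Enzyme 200 nM was pre-exposed to compound 30 min; 0.5 mM cumene hydroperoxide and 1 mM GSH served as substrates.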

The target of test [4] is Luciferin 4-monooxygenase (Photinus pyralis) (UniProt P08659). The test can be described thus: Primary firefly luciferase (FLuc) qHTS assay for identification of artifact compounds. (AID 1845220). Further: nearly all actives have a fitted effect of over 60% in size.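 On activity change, negative = inhibition: series mostly up to about 54 µM; plate controls were DMSO vehicle for no effect and no enzyme for full effect.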 The method, boiled down:
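FLuc 10 nM; luciferin 10 uM; ATP 10 uM; Tris-acetate pH 7.6, Mg-acetate 10 mM; 15 min RT preincubation; 5 min reaction; luminescence.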

A short description of test [5]: Primary fluorescence-based thiol-reactive (MSTI) qHTS assay for identification of artifact compounds. (AID 1845221). Further: nearly all actives have a fitted effect of over 65% in size. Further: potency means the concentration at half of the fitted maximal effect.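 On activity change, negative = thiol reactive: series mostly up to about 54 µM; thiol-reactive compounds lower the probe fluorescence signal.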 Summed up: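 qHTS titration of compound; 4 uM MSTI, PBS pH 7.4, 2% DMSO; 1 h RT, dark; fluorescence 525/598 nm; normalized to Acetyl-MSTI and MSTI; 4-parameter Hill fit.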
For test [6], the system named is Nanoluciferase (engineered Oplophorus gracilirostris luciferase). The experiment in a line: Primary Nanoluciferase (NLuc) qHTS assay for identification of artifact compounds. (AID 1845222).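 Further: NLuc secreted into diluted conditioned medium of S16 cells; series mostly up to about 54 µM; 0% = DMSO and -100% = no enzyme.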 The method, boiled down:
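NLuc from S16 cell medium (1:55) plus test compounds, 15 min, room temperature. Luminescence after Nano-Glo (1:100) addition, 5 min.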

Test [7] is described as follows: Primary redox qHTS assay for identification of artifact compounds. (AID 1845223).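 Further: 0% = DMSO and 100% = reference compound.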 The method, boiled down: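 Amplex Red (25 uM) and HRP (250 mU/mL) in HBSS, with compounds for 15 min, then 250 uM DTT for 30 min, room temperature, dark. Fluorescence 525/598 nm read; normalized to DMSO and 10 uM DA3003; Hill fit.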

Where “and” joins values, the source holds several entries; their conditions need not be identical. Equal values may be shown once. Values without a mark were called inactive. Inconclusive results are not listed. Calls of active or inactive are those of the source. The call rests on the fitted dose curve; in most records, active means well fitted curve in the direction sought with a large enough effect; inconclusive means small, poorly fitted or top-dose-only effect, or another doubt; inactive means no such curve, though single readings can be large; an effect the other way counts as inactive or inconclusive.

Chain of Phospholipid hydroperoxide glutathione peroxidase GPX4 (Homo sapiens) (P36969 whole entry, looked up): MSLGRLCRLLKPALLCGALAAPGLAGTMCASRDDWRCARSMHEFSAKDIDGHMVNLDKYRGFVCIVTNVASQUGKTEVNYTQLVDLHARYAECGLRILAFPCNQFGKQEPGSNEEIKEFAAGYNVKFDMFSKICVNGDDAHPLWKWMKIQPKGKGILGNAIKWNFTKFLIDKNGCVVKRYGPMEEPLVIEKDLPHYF
Chain of Glutathione peroxidase 1 (Homo sapiens) (P07203 whole entry, looked up): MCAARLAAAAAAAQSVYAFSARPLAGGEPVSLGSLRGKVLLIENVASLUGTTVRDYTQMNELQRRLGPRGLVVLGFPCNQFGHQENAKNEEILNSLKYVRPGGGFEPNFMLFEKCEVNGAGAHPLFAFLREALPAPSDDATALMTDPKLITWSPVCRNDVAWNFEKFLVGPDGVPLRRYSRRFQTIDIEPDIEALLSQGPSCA

For `Cc1[nH]c2ccccc2c1CCNC(=O)c1ccccc1F`, the Potency result in test [1], in test [2], in test [3], in test [4], in test [6] and in test [7] was “inactive” throughout. Moreover, the Potency in test [5] is 4.23 µM (active).
For `CNCc1ccc(-c2cc(-c3nc(-c4ccc(S(=O)(=O)C(C)C)cc4)cnc3N)on2)cc1`, in test [1], the Potency was 183 nM (active) and 93.4 nM (active). Moreover, the Potency result in test [2], in test [3], in test [4], in test [5], in test [6] and in test [7] was “inactive” each time.
Consider `CC1CCC2(OC1)OC1CC3C4CCC5C[C@@H](O[C@@H]6O[C@H](CO[C@@H]7OC[C@@H](O)[C@H](O)[C@H]7O)[C@H](O)[C@H](O)[C@H]6O)CC[C@]5(C)C4CC[C@]3(C)C1C2C` (stereo partly specified), for which the Potency entry in test [1], in test [2], in test [3], in test [4], in test [5] and in test [6] was “inactive” in each case. In test [7], the Potency entry was “inactive”.
Turning to `CC1(C)CC[C@]2(C(=O)O[C@@H]3O[C@H](CO)[C@@H](O)[C@H](O)[C@H]3O)CC[C@]3(C)C(=CCC4[C@@]5(C)CC[C@H](O[C@@H]6O[C@H](C(=O)O)[C@@H](O)[C@H](O)[C@H]6O)[C@@](C)(CO)C5CC[C@]43C)C2C1` (stereo partly specified), the activity change, negative = cell killing in test [1] is 4.55% [at 9.23 µM]. In addition, the Potency entry in test [2] and in test [3] was “inactive” each time. For the same compound, the activity change, negative = inhibition in test [4] was -3.91% [at 11.6 µM]. The activity change, negative = thiol reactive in test [5] was 129% [at 11.5 µM]. Further, the activity, negative = inhibition in test [6] is -2.6% [at 11.6 µM]. The redox activity (% of DA3003) in test [7] is 15.6% [at 11.5 µM].
Take `CC1(C)CC(=O)C2=C(C1)NC(=S)NC2c1cccc(O)c1` (stereo unspecified): in test [1], the Potency was 817 nM (active). In addition, the Potency result in test [2], in test [3], in test [4], in test [5], in test [6] and in test [7] was “inactive” in each case.
For the compound `CC(C)CCC(=O)CC1c2ccccc2C(=O)N1c1ccc2ccc(Cl)nc2n1` (stereo unspecified), the Potency entry in test [1], in test [2], in test [3], in test [4], in test [5] and in test [6] was “inactive” each time. For the same compound, in test [7], the Potency entry is “inactive”.
`COc1cc(/C=C/C(=O)O[C@H]2[C@H](O)[C@@H](CO)O[C@@]2(CO)O[C@H]2O[C@H](CO)[C@@H](O)[C@H](O)[C@H]2O)ccc1O`: the Potency result in test [1], in test [2], in test [3], in test [4], in test [5] and in test [6] was “inactive” each time. The Potency entry in test [7] was “inactive”.
For the compound `CN(C)CC1CCOC1(c1ccccc1)c1ccccc1` (stereo unspecified), the Potency entry in test [1], in test [2], in test [3], in test [4], in test [5] and in test [6] was “inactive” in each case. In test [7], the Potency entry is “inactive”.
Turning to `CC1CC(C(O)C(C)(C)O)OC2CC3(C)C4(C)CCC5C(C)(C)C(=O)CCC5(C)C4CCC3(O)C12O` (stereo unspecified), the Potency entry in test [1], in test [2], in test [3], in test [4], in test [5] and in test [6] was “inactive” each time. The Potency result in test [7] is “inactive”.
For `COC(=O)C[C@H]1C(C)(C)[C@H](OC(=O)C(C)C)[C@@]2(O)C(=O)[C@]1(C)C1CC[C@]3(C)C(CC(=O)O[C@H]3c3ccoc3)[C@]13O[C@@H]32` (stereo partly specified), the Potency entry in test [1], in test [2], in test [3], in test [4], in test [5] and in test [6] was “inactive” each time. In addition, in test [7], the Potency result was “inactive”.
On to `Cc1ccccc1CN1C2=NCCN2C(=O)C2=C1CCN(Cc1ccccc1)C2`, for which the Potency result in test [1], in test [2], in test [3], in test [4], in test [5] and in test [6] was “inactive” throughout. Besides, the Potency result in test [7] is “inactive”.
In the case of `CC(C)=CCC[C@](C)(O[C@@H]1O[C@H](CO)[C@@H](O)[C@H](O)[C@H]1O)[C@H]1CC[C@]2(C)[C@@H]1[C@H](O)CC1[C@@]3(C)CC[C@H](O)C(C)(C)C3[C@@H](O[C@@H]3O[C@H](CO)[C@@H](O)[C@H](O)[C@H]3O[C@@H]3OC[C@@H](O)[C@H](O)[C@H]3O)C[C@]12C` (stereo partly specified), the activity change, negative = cell killing in test [1] is -29.2% [at 9.23 µM]. Further, the Potency entry in test [2] and in test [3] was “inactive” in each case. Also, in test [4], the activity change, negative = inhibition is -4.76% [at 11.6 µM]. In addition, in test [5], the activity change, negative = thiol reactive was 136% [at 11.5 µM]. Further, the activity, negative = inhibition in test [6] is -0.941% [at 11.6 µM]. Further, the redox activity (% of DA3003) in test [7] is 12.7% [at 11.5 µM].
For `COc1c2c(c(C)c3c1C(=O)OC3)OC1(C)CC(O)C34OC(OC)(OC3(C)C)C(O)CC4(C)C1C2` (stereo unspecified), the Potency result in test [1], in test [2], in test [3], in test [4], in test [5] and in test [6] was “inactive” throughout. For the same compound, the Potency entry in test [7] was “inactive”.
For the compound `C[C@@H]1CN(Cc2ncccn2)C[C@H]1c1nc2c(cnn2C2CCOCC2)c(=O)[nH]1`, the Potency entry in test [1], in test [2], in test [3], in test [4], in test [5] and in test [6] was “inactive” each time. In addition, in test [7], the Potency entry was “inactive”.
As for `CC1COC2(OC3CC4C5CC(O[C@@H]6O[C@H](C)[C@@H](O[C@@H]7O[C@@H](C)[C@H](O)[C@@H](O)[C@H]7O)[C@H](O)[C@H]6O)C6CC(O)CCC6(C)C5CCC4(C)C3C2C)C(O)C1` (stereo partly specified), the Potency entry in test [1], in test [2], in test [3], in test [4], in test [5] and in test [6] was “inactive” each time. For the same compound, the Potency result in test [7] is “inactive”.
As for `CC1(C)CC2C(O)c3cocc3CC(C)(O)C2C1` (stereo unspecified), the Potency result in test [1], in test [2], in test [3], in test [4], in test [5] and in test [6] was “inactive” each time. The Potency entry in test [7] is “inactive”.
Regarding `C/C=C1\[C@H](O[C@@H]2O[C@H](CO)[C@@H](O)[C@H](O)[C@H]2O)OC=C(C(=O)OC)[C@H]1CC(=O)O`, the Potency result in test [1], in test [2], in test [3], in test [4], in test [5] and in test [6] was “inactive” in each case. In addition, the Potency result in test [7] was “inactive”.
As for `COc1c2c(c(CO)c3c1C(=O)OC3)OC1(C)CCC3(O)C(C)(C)OC(=O)CCC3(C)C1C2` (stereo unspecified), the Potency entry in test [1], in test [2], in test [3], in test [4], in test [5] and in test [6] was “inactive” throughout. In test [7], the Potency result is “inactive”.
